According to PubChem BioAssay AID1159580 (chemical genetic matrix, 2015):
Where “and” joins values, the source holds several entries; their conditions need not be identical. Identical values can stand only once. About 2,000 (36%) of roughly 5,500 compounds were called active. Roughly 18% stayed inconclusive and do not appear here. Rule as the data show it: active = normalized growth mostly below about 0.91 (no sharp cut-off); inconclusive = no clear call, values can overlap the other calls; inactive = mostly above about 0.92. This is one part of the list. More than one record can exist for a structure, and the calls need not agree.

Experiment: chemical genetic growth profiling, strain panel (AID 1159580);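 also: tested at 20 µM; growth read once vehicle control cultures reached saturation at 30 °C; 1 = growth at the plate median or of vehicle wells; lower values mean less growth of the strain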
Conditions: S. cerevisiae deletion strains, growth OD
[1] = locus YBR021W, strain FUR4, stronger effect = lower value
[2] = locus YBR229C, strain ROT2, stronger effect = lower value
[3] = locus YCL029C, strain bik1, stronger effect = lower value
[4] = locus YDL035C, strain GPR1, stronger effect = lower value
[5] = locus YDL074C, strain BRE1, stronger effect = lower value
[6] = locus YDL101C, strain DUN1, stronger effect = lower value
[7] = locus YDL185W, strain tfp1, stronger effect = lower value
[8] = locus YDL192W, strain arf1, stronger effect = lower value
[9] = locus YDR101C, strain arx1, stronger effect = lower value
[10] = locus YDR162C, strain NBP2, stronger effect = lower value
[11] = locus YDR318W, strain mcm21, stronger effect = lower value
[12] = locus YDR388W, stronger effect = lower value
[13] = locus YDR502C, strain sam2, stronger effect = lower value
[14] = locus YEL061C, strain CIN8, stronger effect = lower value
[15] = locus YER110C, stronger effect = lower value
[16] = locus YER155C, strain BEM2, stronger effect = lower value
[17] = locus YER167W, strain BCK2, stronger effect = lower value
[18] = locus YGL078C, strain dbp3, stronger effect = lower value
[19] = locus YGL086W, strain mad1, stronger effect = lower value
[20] = locus YGL248W, strain PDE1, stronger effect = lower value
[21] = locus YGR078C, strain PAC10, stronger effect = lower value
[22] = locus YGR135W, strain pre9, stronger effect = lower value
[23] = locus YGR252W, strain gcn5, stronger effect = lower value
[24] = locus YHR030C, strain SLT2, stronger effect = lower value
[25] = locus YHR079C, strain IRE1 (second series), stronger effect = lower value
[26] = locus YHR094C, strain hxt1, stronger effect = lower value
[27] = locus YHR129C, strain ARP1, stronger effect = lower value
[28] = locus YHR200W, strain rpn10, stronger effect = lower value
[29] = locus YIL066C, strain RNR3, stronger effect = lower value
[30] = locus YIL073C, strain SPO22, stronger effect = lower value
[31] = locus YIL125W, strain kgd1, stronger effect = lower value
[32] = locus YIR030C, strain dcg1, stronger effect = lower value
[33] = locus YJL095W, strain BCK1, stronger effect = lower value
[34] = locus YJL134W, strain LCB3, stronger effect = lower value
[35] = locus YJL168C, strain set2, stronger effect = lower value
[36] = locus YJL187C, strain SWE1 (second series), stronger effect = lower value
[37] = locus YJR043C, strain POL32, stronger effect = lower value
[38] = locus YKL009W, strain mrt4, stronger effect = lower value
[39] = locus YKL068W, stronger effect = lower value
[40] = locus YKL085W, strain MDH1 (second series), stronger effect = lower value
[41] = locus YKL085W, strain MDH1, stronger effect = lower value
[42] = locus YKL190W, strain CNB1, stronger effect = lower value
[43] = locus YKR001C, strain vps1, stronger effect = lower value
[44] = locus YLR039C, strain RIC1, stronger effect = lower value
[45] = locus YLR058C, strain SHM2, stronger effect = lower value
[46] = locus YLR102C, strain apc9, stronger effect = lower value
[47] = locus YLR262C, strain YPT6, stronger effect = lower value
[48] = locus YLR268W, strain sec22, stronger effect = lower value
[49] = locus YLR330W, strain CHS5, stronger effect = lower value
[50] = locus YLR342W, strain FKS1 (second series), stronger effect = lower value
[51] = locus YLR371W, strain rom2, stronger effect = lower value
[52] = locus YLR418C, strain cdc73, stronger effect = lower value
[53] = locus YML016C, strain PPZ1, stronger effect = lower value
[54] = locus YML032C, strain rad52, stronger effect = lower value
[55] = locus YML124C, strain tub3, stronger effect = lower value
[56] = locus YMR078C, strain ctf18, stronger effect = lower value
[57] = locus YMR223W, strain ubp8, stronger effect = lower value
[58] = locus YMR263W, strain SAP30, stronger effect = lower value
[59] = locus YMR307W, strain GAS1, stronger effect = lower value
[60] = locus YNL067W, strain RPL9B, stronger effect = lower value
[61] = locus YNL233W, strain BNI4, stronger effect = lower value
[62] = locus YNL250W, strain rad50, stronger effect = lower value
[63] = locus YNL271C, strain bni1, stronger effect = lower value
[64] = locus YNL298W, strain CLA4, stronger effect = lower value
[65] = locus YNL307C, strain MCK1, stronger effect = lower value
[66] = locus YNR052C, strain pop2, stronger effect = lower value
[67] = locus YOL006C, strain TOP1, stronger effect = lower value
[68] = locus YOL147C, strain pex11, stronger effect = lower value
[69] = locus YOR061W, strain CKA2, stronger effect = lower value
[70] = locus YOR069W, strain VPS5, stronger effect = lower value
[71] = locus YOR136W, strain idh2, stronger effect = lower value
[72] = locus YOR144C, strain elg1, stronger effect = lower value
[73] = locus YOR184W, strain ser1, stronger effect = lower value
[74] = locus YOR316C, strain cot1, stronger effect = lower value
[75] = locus YPL055C, strain LGE1, stronger effect = lower value
[76] = locus YPR119W, strain clb2, stronger effect = lower value
[77] = locus YPR141C, strain kar3, stronger effect = lower value
[78] = locus YPR163C, strain tif3, stronger effect = lower value
[79] = locus YPR167C, strain met16, stronger effect = lower value
[80] = strain wtn01, stronger effect = lower value

Measured: normalized growth

COc1ccc(-c2coc3cc(OC)ccc3c2=O)cc1
0.973 (inactive) and 0.882 (active): [24]
inactive: locus YAL013W, strain DEP1, stronger effect = lower value 0.933 | [1] 1.02 | [3] 0.929 | [4] 0.905 | [5] 0.839 | [9] 0.92 | locus YDR150W, strain NUM1, stronger effect = lower value 0.94 | [15] 0.907 | [16] 1.01 | [17] 0.906 | [18] 0.936 | [23] 0.851 | locus YHR079C, strain IRE1, stronger effect = lower value 0.976 | [26] 0.949 | [30] 0.783 | [31] 0.941 | [32] 0.931 | [34] 0.941 | [35] 0.936 | [36] 0.891 | [37] 0.885 | locus YJR066W, strain TOR1, stronger effect = lower value 0.9 | locus YJR075W, strain HOC1, stronger effect = lower value 0.913 | [38] 0.92 | [42] 0.933 | [45] 0.906 | [46] 0.941 | locus YLR113W, strain HOG1, stronger effect = lower value 0.984 | [48] 0.919 | [51] 0.933 | [53] 0.922 | [54] 0.942 | [56] 0.929 | [57] 0.911 | [58] 0.898 | [59] 0.658 | [60] 0.886 | locus YNL183C, strain NPR1, stronger effect = lower value 0.921 | [61] 0.888 | [62] 0.943 | locus YNL322C, strain KRE1, stronger effect = lower value 0.936 | [66] 0.928 | [67] 0.589 | locus YOL012C, strain htz1 0.966 | [69] 0.899 | [70] 0.937 | [71] 0.971 | [72] 0.937 | locus YOR231W, strain MKK1, stronger effect = lower value 0.982 | [74] 0.928 | [75] 0.836 | locus YPL256C, strain CLN2, stronger effect = lower value 0.968 | [76] 0.947 | [77] 0.921 | [79] 0.943 | [80] 0.91
0.983 (inactive) and 0.669 (active): [33]
active: [2] 0.908 | [6] 0.891 | [7] 0.896 | [8] 0.898 | [10] 0.607 | [11] 0.912 | [12] 0.92 | [13] 0.907 | [14] 0.917 | [19] 0.906 | [20] 0.876 | [21] 0.811 | [22] 0.89 | [25] 0.922 | [27] 0.915 | [28] 0.906 | [29] 0.807 | [39] 0.93 | [40] 0.928 | [41] 0.928 | [43] 0.644 | [44] 0.48 | [47] 0.468 | [49] 0.874 | [50] 0.763 | [52] 0.736 | [55] 0.925 | [63] 0.918 | [64] 0.906 | [65] 0.543 | [68] 0.922 | [73] 0.783 | [78] 0.772

COc1ccccc1-c1coc2cc(O)ccc2c1=O
inactive: [1] 0.987 | [2] 1.01 | [3] 1 | [4] 0.983 | [5] 1.02 | [6] 0.995 | locus YDL134C, strain PPH21, stronger effect = lower value 0.963 | [7] 0.999 | [8] 1 | [9] 0.996 | [10] 0.986 | [11] 1.01 | [12] 1.03 | [13] 1.02 | [14] 1.02 | [15] 1.02 | [16] 1.02 | [17] 1.03 | [18] 1 | [19] 1.01 | [20] 1.01 | [21] 0.995 | [22] 0.999 | [23] 0.88 | [24] 1.02 | [25] 1.02 | [26] 1.02 | [27] 1.03 | [28] 1.03 | [29] 1.01 | [30] 1.05 | [31] 1.02 | [32] 1.01 | [33] 1.04 | [34] 1.02 | [35] 1.02 | [36] 0.998 | [37] 0.971 | [38] 0.993 | [39] 1 | [40] 1 | [41] 1 | [42] 1.02 | [43] 0.979 | [44] 1.03 | [45] 1.01 | [46] 1.01 | [47] 0.991 | [48] 0.997 | [49] 1.03 | [50] 0.992 | [51] 1.02 | [52] 0.969 | [53] 1.04 | [54] 1.02 | [55] 1.01 | [56] 1.01 | [57] 0.999 | [58] 1 | [59] 0.909 | [60] 0.987 | [61] 1.02 | [62] 1.02 | [63] 1.02 | [64] 1 | [65] 1.02 | [66] 1.01 | [67] 1.08 | locus YOL012C, strain htz1 1.12 | [68] 1.01 | [69] 1.01 | [70] 1.02 | [71] 1.03 | [72] 0.999 | [73] 0.981 | [74] 1.03 | [75] 1 | locus YPL241C, strain CIN2, stronger effect = lower value 0.996 | [76] 1 | [77] 1.01 | [78] 1.02 | [79] 1.01 | [80] 0.986
